HMGR II inh – inhibitors of class II HMG-CoA reductase from Enterococcus faecalis; inhibition, % at 10 µM; purified E. faecalis HMGR, NADPH absorbance 340 nm kinetic; AID 1066; hit rate 0.41% among 190,000;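 active = inhibition above a set limit, the median over all tested compounds plus 3 SD, cut at about 9.5% in these data; inconclusive = no clear call, values can overlap the other calls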;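 also: enzyme runs in reverse so mevalonate oxidation gives rising NADPH absorbance; 0% = complete reaction with DMSO and 100% = background rate lacking mevalonate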
DTT redox prof – compounds producing H2O2 with reducing agent – biochemical, NIH compound library profiling, artefact control for MLSCN library redox annotation, primary screen; activation, % at 10 µM; AID 878; DTT-dependent redox cycling H2O2, phenol red/HRP absorbance; 100% = 100 µM peroxide control, 0% = buffer; hit rate 0.03% among 200,000;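 active = activation of at least 50% relative to the plate's high and low controls in the primary single-dose screen; inactive = activation below 50%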;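 also: compound incubated with DTT at 0.8 mM final as the reducing agent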
Insulin prom up – MIN6 insulin promoter up-regulation; z-score at 5 µM; AID 1625; hit rate 0.3% among 190,000; MIN6 insulin promoter-GFP reporter, high-content imaging; stronger effect = higher value;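 active = z-score above 3 at 5 µM with at least 500 cells counted in the well; inconclusive = wells under 500 cells, flagged as cytotoxic or low count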
NCF1 inh – inhibitors of human p47phox binding | p47phox/p22phox peptide binding, fluorescence polarization, 2 h | inhibition, % at 24.7 µM | hit rate 0.53% among 220,000;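 active = inhibition above about 30%, limit read from the data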;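 also: 0% = p47phox with labelled peptide and 100% = labelled peptide alone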
Target sequence (P14598 whole entry, looked up): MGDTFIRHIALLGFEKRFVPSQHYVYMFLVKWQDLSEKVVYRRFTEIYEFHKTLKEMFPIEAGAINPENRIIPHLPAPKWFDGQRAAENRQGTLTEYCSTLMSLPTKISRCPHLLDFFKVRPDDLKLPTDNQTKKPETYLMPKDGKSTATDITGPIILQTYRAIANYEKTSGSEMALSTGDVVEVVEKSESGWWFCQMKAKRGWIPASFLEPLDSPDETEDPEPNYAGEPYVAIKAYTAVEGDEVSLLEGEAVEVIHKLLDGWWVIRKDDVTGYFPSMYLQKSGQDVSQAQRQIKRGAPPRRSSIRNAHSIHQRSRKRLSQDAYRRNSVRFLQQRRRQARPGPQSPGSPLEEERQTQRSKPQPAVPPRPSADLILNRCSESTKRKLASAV
Autophagy HCS – autophagy modulation, high-content screen; MEF GFP-LC3 puncta imaging; test concentration mostly 10 µM; calls only at 10 µM (by protocol); hit rate 0.98% among 190,000;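 active = percentage of spot-positive cells more than 3 SD above its plate mean, without a fluorescence outlier flag or 80% toxicity; inconclusive = no clear call, values can overlap the other calls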;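 also: spot-positive cell cutoff set from DMSO-treated cells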
Arbovirus inh – arbovirus infection inhibition | arbovirus infection cell-based antiviral screen | AID 1251 | inhibition, % at 10 µM | hit rate 0.37% among 200,000; in the data active = inhibition above about 30%
Active calls of the source: *. Rows were chosen to be rich in hits. Some 2.2% of all compounds tested hit in one or more screens of this group.

For CCOP(=O)(OCC)C(C)(C)NC(=O)Nc1ccc(Cl)c(Cl)c1 the results were Insulin prom up 0.19 and NCF1 inh -9.
For Cc1ccc(N2CC(O)=C(c3nc4ccccc4c(=O)[nH]3)C2=N)cc1C the results were HMGR II inh -12, DTT redox prof 0, Insulin prom up 1.4, NCF1 inh -9, Autophagy HCS active and Arbovirus inh -14.
COC(=O)C1CSC(C(=O)OC)N1C(=O)Nc1c(C)cccc1C (centres undefined) was read as HMGR II inh -3, DTT redox prof 2, Insulin prom up 0.08, NCF1 inh -7, Autophagy HCS inactive and Arbovirus inh 8.
COc1cccc(/C=N/Nc2nccnc2Cl)c1O was read as HMGR II inh -4, DTT redox prof 0, Insulin prom up -3.5, NCF1 inh -1, Autophagy HCS active and Arbovirus inh -24.
Screening COc1ccc(OC(=O)NCCc2ccccc2)cc1 returned Insulin prom up 0.31 and NCF1 inh -13.
For CCOc1ccc(NC(=O)C2C3CC/C=C\CCC32)cc1 (centres undefined) the results were Insulin prom up 0.36 and NCF1 inh -1.
Screening CCN1C(=O)/C(=C/N2CCc3ccccc32)SC1=S returned HMGR II inh -4, DTT redox prof 1, Insulin prom up -1.2, NCF1 inh -8, Autophagy HCS active and Arbovirus inh -6.
`CC1CCCC(NCC(O)COC(c2ccc(F)cc2)c2ccc(F)cc2)C1C` (centres undefined) gave HMGR II inh -8, DTT redox prof 0, Insulin prom up -1.9, NCF1 inh -6, Autophagy HCS active and Arbovirus inh -41.
For CCC(=O)N(C1=C(NC)C(=O)c2ccccc2C1=O)C(C)C the results were HMGR II inh -10, DTT redox prof -2, Insulin prom up -0.22, NCF1 inh 5, Autophagy HCS inactive and Arbovirus inh 7.
Screening COc1ccc(N=c2oc3c(OC)cccc3cc2C(=O)NCc2ccco2)cc1OC returned HMGR II inh -5, DTT redox prof 1, Insulin prom up -0.76, NCF1 inh -1, Autophagy HCS active and Arbovirus inh -11.
For CN(C(=O)CCN1C(=O)C(C)(C)Nc2ccccc21)c1ccccc1 the results were HMGR II inh 36*, DTT redox prof 1, Insulin prom up 0.62, NCF1 inh -2, Autophagy HCS inactive and Arbovirus inh 11.
For COC(=O)c1ccc2c(=O)n(CC3CCCO3)c(SCC(=O)NCCc3ccc(S(N)(=O)=O)cc3)nc2c1 (centres undefined) the results were HMGR II inh -3, DTT redox prof 0, Insulin prom up -0.1, NCF1 inh -3, Autophagy HCS inactive and Arbovirus inh 3.
`O=C(COc1ccc(/C=N/NC(=O)c2ccccc2)cc1)Nc1ccc([N+](=O)[O-])cc1` gave HMGR II inh -4, DTT redox prof -5, NCF1 inh -20, Autophagy HCS inactive and Arbovirus inh -26.
For C[C@H]1[C@H](C)CC[C@]2(C(=O)O)CC[C@]3(C)C(=CC[C@@H]4[C@@]5(C)C[C@@H](O)[C@H](O)C(C)(C)[C@@H]5CC[C@]43C)[C@H]12 the results were HMGR II inh 18*, DTT redox prof 0, Insulin prom up 0.24, NCF1 inh 23, Autophagy HCS inactive and Arbovirus inh -37.
For Cc1ccc(S(=O)(=O)c2cc3ccccc3oc2=Nc2ccc3c(c2)OCO3)cc1 the results were HMGR II inh 0, DTT redox prof 1, Insulin prom up -2.3, NCF1 inh -5, Autophagy HCS active and Arbovirus inh -5.
`O=C(Nc1ccc(N2CCCC2)c(Cl)c1)c1ccco1` gave HMGR II inh -2, DTT redox prof 0, Insulin prom up 0.19, NCF1 inh -6, Autophagy HCS inactive and Arbovirus inh 3.
CCN(CC)S(=O)(=O)c1ccc(NC(=O)C2c3ccccc3Oc3ccccc32)cc1 was read as HMGR II inh 6, DTT redox prof 0, NCF1 inh -21, Autophagy HCS inactive and Arbovirus inh -3.
Screening Cc1cc(C)nc(NS(=O)(=O)c2ccc(NC(=O)CSc3nc(-c4ccccc4)c(C#N)c(=O)[nH]3)cc2)n1 returned HMGR II inh 3, DTT redox prof 0, NCF1 inh 4, Autophagy HCS inactive and Arbovirus inh 7.
For O=C(O)c1ccc(-c2nnn(Cc3cccc(C(F)(F)F)c3)n2)cc1 the results were Insulin prom up 0.26 and NCF1 inh -12.
Screening COc1ccc(C(=O)/C=C/c2ccc(OC)c(CN3CCOCC3)c2)cc1 returned HMGR II inh -1, DTT redox prof 0, NCF1 inh -10, Autophagy HCS inactive and Arbovirus inh 0.
Screening c1csc(-c2nnc(N3CCOCC3)c3ccccc23)c1 returned HMGR II inh 11*, DTT redox prof 0, Insulin prom up 0.78, NCF1 inh -5, Autophagy HCS inactive and Arbovirus inh 0.
COCCCn1c(N)c(-c2nc3ccccc3n2C)c2nc3ccccc3nc21 was read as HMGR II inh 0, DTT redox prof 0, Insulin prom up 0.41, NCF1 inh -2, Autophagy HCS inactive and Arbovirus inh 44*.
For CCOC(=O)CC(NS(=O)(=O)c1ccc(OC)c(C)c1)c1cccc([N+](=O)[O-])c1 (centres undefined) the results were HMGR II inh 3, DTT redox prof 0, NCF1 inh -9, Autophagy HCS active and Arbovirus inh 8.
Screening Cc1ccc(NC(=O)CCl)c(C)c1 returned HMGR II inh -6, DTT redox prof -2, Insulin prom up 3.5*, NCF1 inh 0, Autophagy HCS inactive and Arbovirus inh 9.
Screening O=S(=O)(NCc1ccccc1)c1ccc(Cl)cc1 returned HMGR II inh 0, DTT redox prof 0, Insulin prom up -0.43, NCF1 inh -13, Autophagy HCS inactive and Arbovirus inh -1.
For C#CC1(NC(=O)NCCCC)CCCCC1 the results were HMGR II inh -3, DTT redox prof -1, Insulin prom up 1.3, NCF1 inh 57*, Autophagy HCS inactive and Arbovirus inh -1.
`COc1ccc(C(CNC(=O)c2cc(F)c(F)c(F)c2F)N2CCOCC2)cc1` (centres undefined) gave HMGR II inh -11, DTT redox prof 0, Insulin prom up 0.08, NCF1 inh -10, Autophagy HCS inactive and Arbovirus inh 9.
For NC(=O)Cn1c(=O)n(CCC(=O)NCCSCc2ccccc2)c(=O)c2ccccc21 the results were HMGR II inh -1, DTT redox prof 0, Insulin prom up 0.07, NCF1 inh -4, Autophagy HCS inactive and Arbovirus inh 7.
`CSc1nc2ncc3c(n2n1)CC(C)(C)CC3=O` gave HMGR II inh 9.9*, DTT redox prof 0, Insulin prom up 0.57, NCF1 inh -8, Autophagy HCS inactive and Arbovirus inh 2.

High-throughput results as filed in PubChem.
